Most compounds without a hit are left out; they make up all but 3.7% or so of the library.
Wnt bcat act – Wnt/beta-catenin pathway activation. Wnt/beta-catenin reporter cell assay, activator, plate reader. activation, % at 9.35 µM. hit rate 1.2% among 300,000. AID 743398; in the data active = activation above about 30%, passing the limit was not always enough; inconclusive = no clear call, values can overlap the other calls;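 also: 0% = neutral control wells and 100% = positive control wells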
MLL AF4-AF9 inh – blocks AF4 peptide binding to human AF9. P42568. AlphaScreen, biotin-AF4 peptide binding to FLAG-AF9. inhibition, % at 10 µM. hit rate 0.47% among 350,000;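 active = every replicate reaching a set inhibition limit, whatever the replicate mean, cut at about 25% in these data; inconclusive = mean inhibition reaches that limit but some replicates miss it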;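 also: 0% = plate neutral control median and 100% = total signal loss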
Target sequence (P42568 whole entry, looked up): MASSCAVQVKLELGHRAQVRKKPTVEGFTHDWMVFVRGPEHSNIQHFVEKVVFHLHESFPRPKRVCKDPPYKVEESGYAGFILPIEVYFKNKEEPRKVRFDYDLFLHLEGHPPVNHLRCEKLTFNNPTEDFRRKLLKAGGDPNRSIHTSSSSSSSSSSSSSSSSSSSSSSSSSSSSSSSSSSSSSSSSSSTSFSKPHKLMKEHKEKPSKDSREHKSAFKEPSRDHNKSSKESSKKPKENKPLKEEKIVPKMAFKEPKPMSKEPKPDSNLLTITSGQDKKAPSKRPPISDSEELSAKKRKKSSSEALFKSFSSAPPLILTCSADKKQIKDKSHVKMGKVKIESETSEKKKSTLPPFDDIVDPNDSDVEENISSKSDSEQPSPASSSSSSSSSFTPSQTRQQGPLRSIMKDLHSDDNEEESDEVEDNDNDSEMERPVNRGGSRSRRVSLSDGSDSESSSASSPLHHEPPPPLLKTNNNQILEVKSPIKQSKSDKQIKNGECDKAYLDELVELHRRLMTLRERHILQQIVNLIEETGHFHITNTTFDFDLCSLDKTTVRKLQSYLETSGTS
esBAF inh – SWI/SNF esBAF complex inhibition; mouse ES cells, Bmi1-luciferase knock-in reporter, 24 h; 100% = twice the neutral-well signal; reporter increase, % at 12.5 µM; hit rate 2% among 350,000; AID 602393; in the data active = activation above about 40%; inconclusive = no clear call, values can overlap the other calls;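 also: 0% = median of the plate's neutral control wells and 100% = double that signal; a rise in the Bmi1 reporter signal indicates esBAF inhibition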
Ecoli rRNA inh – inhibitors of bacterial rRNA selective over humanized ribosomes; GFP signal change (wild-type ribosome), % (concentration not given with the values); hit rate 1.6% among 350,000; E. coli WT GFP vs humanized-ribosome RFP mutants, fluorescence, 24 h; hits give low values; DMSO median 0, no signal -100;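 active = significant combined selectivity score with lowered wild-type GFP, culture density cut under 30%, mutant RFP and density less affected; inactive = any of these conditions unmet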
MITF TRPM1 HTS – MITF TRPM1 promoter activation in melanoma cells. SK-MEL-5 TRPM1-promoter luciferase, 24 h; % of positive control, neutral wells = 0. activation, % at 12.5 µM. hit rate 0.75% among 300,000. AID 588334;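 active = mean activation of at least 80% with every replicate also reaching 80%; inconclusive = mean reaches 80% but some replicate falls short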;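 also: 0% = neutral control wells and 100% = parthenolide positive control wells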
Starred values were filed as active, the others as inactive; ? = inconclusive; nt = not tested or not shown.

SMILES | Wnt bcat act | MLL AF4-AF9 inh | esBAF inh | Ecoli rRNA inh | MITF TRPM1 HTS
CC(Cc1ccccc1)NC(=O)c1cc2ccccc2o1 (stereo not drawn) | 29 | -2 | 82* | -7 | 67
COc1cc(/C=C2\SC(=S)N(NC(=O)c3ccccc3O)C2=O)ccc1O | 1 | 2 | 0 | -41 | 6
CNc1cccc(-c2cccc(O)c2)n1 | 5 | -1 | 53* | 9 | nt
O=C(Nc1ncccc1O)c1cc2ccccc2o1 | 55* | -6 | -37 | 6 | 16
O=C(CSc1nnc(-c2cccnc2)o1)Nc1ccc(F)cc1 | 7 | -3 | 11 | nt | nt
CCNC[C@@H]1[C@H](c2ccccc2)[C@@H](CO)N1C(=O)Cc1ccccn1 | nt | nt | nt | 2 | nt
O=C(/C=C/c1ccco1)NC(=S)NNC(=O)c1ccco1 | -1 | 1 | -5 | -26* | -2
O=C(/C=C/C=C/c1ccc2c(c1)OCO2)N1CCCCC1 | 1 | 5 | 51* | -8 | 98*
O=C(c1ccc2ccccc2c1)N1CCN(Cc2ccccc2)CC1 | 9 | -1 | 69* | -22 | 60
Cc1cc(-c2nnc(-c3cccc(Cl)c3)o2)no1 | 53* | ? | nt | -7 | nt
COCCNc1oc(-c2ccccc2Cl)nc1C#N | -4 | -4 | 55* | -4 | 31
CSc1nc2ccc(NC(=O)C3CCCO3)cc2s1 (stereo not drawn) | 49* | nt | 14 | nt | ?
CC(C)c1ccc(NC(=O)c2cccc(Br)c2)cc1 | 56* | -5 | nt | -2 | 71
CSc1cccc(NC(=S)N2CCC(c3ccccc3)C2)c1 (stereo not drawn) | 5 | 0 | 44 | -25* | 65
Cc1noc(C)c1C(c1ccccc1)c1ccccc1 | 1 | -2 | nt | -47* | -5
CN1Cc2c(N3CCOCC3)nc3sc(C(=O)c4ccc(Br)cc4)c(N)c3c2CC1(C)C | -1 | 30* | nt | -18 | nt
COc1ccc(-n2ncc3c(NCC(C)C)ncnc32)cc1 | nt | nt | nt | nt | 0
CCN1CCN(CCNC(=O)c2ccc(/C=C3/Sc4ccccc4N(Cc4ccccc4C)C3=O)cc2)CC1 | 1 | 21 | 4 | -51 | 11
O=c1cc(-c2ccncc2)oc2ccccc12 | 2 | nt | -12 | nt | nt
CC(=O)c1cccc(NC(=O)Nc2cnn(Cc3ccc(F)cc3)c2)c1 | -2 | 2 | nt | -22* | nt
Cc1ccc(S(=O)(=O)Nc2ccc3c(c2)C(=O)N([C@H](C)CO)C[C@H](C)[C@@H](CN(C)C(=O)CCCN(C)C)OCCCC[C@@H](C)O3)cc1 | nt | -5 | -1 | 6 | nt
CCC(/C=N/NC(=O)C(N)=O)CC | -6 | -2 | -13 | -1 | -3
CC1CC(C)CN(C(=O)c2cc3cc(Br)cc(Br)c3o2)C1 (stereo not drawn) | 1 | -4 | nt | -25 | 83*
O=C1c2ccccc2C(c2nnnn2Cc2ccccc2)N1CCOc1ccccc1 (stereo not drawn) | 12 | -2 | nt | -17 | nt
COc1ccc(-c2cc(=O)oc3cc(OC(C)C(=O)NC(Cc4c[nH]c5ccc(O)cc45)C(=O)O)ccc23)cc1 (stereo not drawn) | -2 | -4 | -7 | nt | nt
SMILES | Wnt bcat act | MLL AF4-AF9 inh | esBAF inh | Ecoli rRNA inh | MITF TRPM1 HTS
CC1CCN(C(=O)Nc2ccc3nsnc3c2)CC1 | nt | nt | ? | nt | 100*
COc1ccc(C2CC(c3ccc(Br)cc3)=NN2C(=S)Nc2ccccc2)cc1 (stereo not drawn) | 6 | 6 | 45* | 10 | 36
O=C(c1cc(COc2cccc(C(F)(F)F)c2)on1)N1C[C@H]2CC[C@H]1C2 | 13 | -2 | 58* | -28 | 65
COc1ccc(N2CCN(c3cc(C)c4cccc(C)c4n3)CC2)cc1 | -3 | 2 | -9 | 3 | 2
COc1ccccc1CNC(=O)COC(=O)Cc1cccc(F)c1 | -2 | -2 | -5 | -1 | 10
COCC(=O)NCC1CCN(C(=O)C(=O)c2cccs2)CC1 | 4 | -1 | nt | 11 | nt
CN1c2ccc(Br)cc2[C@H]2[C@H](CCN2C(=O)Nc2ccc(F)cc2)[C@H]1CO | nt | 2 | 1 | -10 | nt
Cc1ccc(S(=O)(=O)N(Cc2c(F)cccc2Cl)C(=O)N2CCN(C)CC2)cc1 | -2 | -19 | nt | 1 | 9
COc1ccc(Cc2nc3ccc(C(=O)NCC(C)(C)OC)cc3o2)cc1 | 8 | -1 | 76* | 1 | 104*
O=C(CC(O)CCc1ccccc1)c1ccc(O)cc1 (stereo not drawn) | 15 | 0 | ? | -4 | 45
O=C(NC(=O)N1CCN(c2cccc(Cl)c2)CC1)c1ccc(Cl)cc1 | 0 | -1 | -3 | -59 | 13
ONC(=Nc1ccccc1Cl)c1ccccc1Cl | 2 | 6 | nt | -32* | nt
CCOC(=O)c1cccc(NC(=O)c2cnc3ccccc3n2)c1 | -4 | nt | 53* | nt | 28
CC(C)(C)OC(=O)NNC(=S)NC1CCCCC1 | 46* | -1 | nt | 10 | 4
O=C(c1cc(=O)c2ccccc2o1)N1CCN(c2ccccc2F)CC1 | 5 | -4 | nt | -10 | 6
Cc1ccccc1C(=O)Nc1cccc(-c2ccc(N3CCOCC3)nn2)c1 | 30 | -2 | 60* | 3 | 52
CCC(CC)c1nnc(NC(=O)c2ccc3c(c2)OCO3)s1 | 7 | 0 | 58* | 1 | 79
Cc1ccc(OC(=O)c2cccc(S(=O)(=O)N3CCCC3)c2)c(-n2nc3ccccc3n2)c1 | 104* | nt | nt | nt | 99*
O=c1c2ccccc2nc2ccc(N3CCOCC3)nn12 | ? | nt | nt | nt | 46
CC(=O)Nc1ccc(OCc2cccc([N+](=O)[O-])c2)cc1 | 59* | 1 | nt | 9 | 6
Nc1nc2cc(Br)ccc2o1 | -4 | 1 | 5 | -5 | 7
CCN(CC)c1ccc(NC(=O)C2CC3CCC2C3)cc1 (stereo not drawn) | nt | nt | 48* | nt | 58
CC(C)CNC(=O)c1nn(Cc2ccccc2)c(=O)c2ccccc12 | -2 | 1 | 1 | 2 | -3
O=C(Nc1ccccc1N1CCN(c2ccccc2)CC1)c1ccccc1 | 42* | 5 | nt | 11 | -16
Cn1cccc1/C=C1\CCc2ccccc2C1=O | 34* | nt | -46 | -26 | 5
O=C(Nc1ccccc1)Nc1ccc2nnsc2c1 | 24 | nt | 73* | -43 | ?
COc1ccc(N2CCN(C(=O)CSc3nnnn3-c3ccc4c(c3)OCCO4)CC2)cc1 | -2 | 4 | nt | -21* | -9
CCN1CCN(CC(=O)Nc2ccc(OC(F)(F)F)cc2)CC1 | -3 | -1 | -9 | 4 | -10
CCOC(=O)COc1cc(-n2c(=S)[nH]c3ccccc3c2=O)c(Cl)cc1Cl | 0 | 2 | nt | -23* | 5

Screens as filed in PubChem BioAssay.
